The values that follow come from PMC7862700, “An all-to-all approach to the identification of sequence-specific readers for epigenetic DNA modifications on cytosine”.

Holding throughout (experiment): DAPPL (digital affinity profiling via proximity ligation, sequencing); 10 mM Tris-HCl pH 7.5, 50 mM NaCl, 1 mM DTT, 4% glycerol, room temperature, 30 min; GST-TFs on glutathione beads, 16-mer random dsDNA library, 0.1% formaldehyde crosslink after washing; high values mean tight binding
One experiment deals with T1, FLI1 (Homo sapiens, UniProt Q01543 1-452).
T1 sequence: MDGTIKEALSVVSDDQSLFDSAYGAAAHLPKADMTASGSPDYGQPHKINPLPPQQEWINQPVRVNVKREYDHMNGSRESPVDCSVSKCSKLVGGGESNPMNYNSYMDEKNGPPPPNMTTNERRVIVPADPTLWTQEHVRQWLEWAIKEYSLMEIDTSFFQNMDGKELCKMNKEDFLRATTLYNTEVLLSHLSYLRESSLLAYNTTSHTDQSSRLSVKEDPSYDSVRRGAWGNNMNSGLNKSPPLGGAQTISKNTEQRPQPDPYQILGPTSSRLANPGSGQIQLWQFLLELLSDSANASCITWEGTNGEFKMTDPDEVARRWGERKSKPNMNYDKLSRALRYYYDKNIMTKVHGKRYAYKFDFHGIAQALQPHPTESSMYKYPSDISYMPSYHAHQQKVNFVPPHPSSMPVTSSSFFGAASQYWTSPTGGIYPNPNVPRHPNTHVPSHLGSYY
Conditions: protein: recombinant; tags: N-terminal GST; dsDNA, one strand shown. In short, it runs like this: (§1)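 Sequencing on an Illumina NextSeq500 followed washing, crosslinking with 0.1% formaldehyde, proximity ligation (BsaI/T4 ligase, 1 h, 37 °C) and PCR amplification of pools that had been incubated for 30 min at room temperature with 200 nmole of a random double-stranded 16-mer DNA library in Tris/NaCl/DTT/glycerol buffer. Each pool held DNA-barcoded human transcription factors, expressed in yeast as GST fusions and captured on glutathione beads, plus a tag-only sample. Binding signal is a hexamer's read frequency for a factor divided by its frequency in the tag-only sample.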

The next experiment concerns the target T2, ELK1 (Homo sapiens, UniProt P19419 1-428).
T2 sequence: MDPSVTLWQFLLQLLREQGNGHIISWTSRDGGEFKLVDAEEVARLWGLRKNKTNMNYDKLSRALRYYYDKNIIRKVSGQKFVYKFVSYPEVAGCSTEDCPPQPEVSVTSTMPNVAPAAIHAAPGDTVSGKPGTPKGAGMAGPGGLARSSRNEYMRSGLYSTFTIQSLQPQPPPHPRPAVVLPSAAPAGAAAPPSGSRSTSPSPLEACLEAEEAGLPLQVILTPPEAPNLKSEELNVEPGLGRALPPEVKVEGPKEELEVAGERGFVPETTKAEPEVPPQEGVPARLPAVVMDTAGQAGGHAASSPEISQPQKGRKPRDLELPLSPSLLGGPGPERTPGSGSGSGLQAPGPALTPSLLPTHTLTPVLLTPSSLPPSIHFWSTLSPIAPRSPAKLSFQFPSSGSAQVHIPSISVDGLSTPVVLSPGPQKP
The conditions noted are these: protein: recombinant; tags: N-terminal GST; dsDNA, one strand shown. In short, it runs like this: as §1

In a further experiment the target is T3, GABPA (Homo sapiens, UniProt Q06546 1-454).
T3 sequence: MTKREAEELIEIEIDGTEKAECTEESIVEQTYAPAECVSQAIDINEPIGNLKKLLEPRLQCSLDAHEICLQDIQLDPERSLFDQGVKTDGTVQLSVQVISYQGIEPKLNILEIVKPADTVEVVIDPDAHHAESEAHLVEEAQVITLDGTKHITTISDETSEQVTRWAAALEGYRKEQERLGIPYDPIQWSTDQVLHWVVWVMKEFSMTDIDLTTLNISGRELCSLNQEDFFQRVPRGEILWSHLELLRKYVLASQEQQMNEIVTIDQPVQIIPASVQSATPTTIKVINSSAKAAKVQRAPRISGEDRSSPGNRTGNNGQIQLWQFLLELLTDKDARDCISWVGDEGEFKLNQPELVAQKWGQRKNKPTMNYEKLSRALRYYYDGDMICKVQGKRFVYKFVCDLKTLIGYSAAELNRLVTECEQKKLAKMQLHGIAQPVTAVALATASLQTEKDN
Conditions: protein: recombinant; tags: N-terminal GST; dsDNA, one strand shown. In short, it runs like this:
as §1

For the next experiment, the target named is T4, ERG (Homo sapiens, UniProt P11308 1-479).
T4 sequence: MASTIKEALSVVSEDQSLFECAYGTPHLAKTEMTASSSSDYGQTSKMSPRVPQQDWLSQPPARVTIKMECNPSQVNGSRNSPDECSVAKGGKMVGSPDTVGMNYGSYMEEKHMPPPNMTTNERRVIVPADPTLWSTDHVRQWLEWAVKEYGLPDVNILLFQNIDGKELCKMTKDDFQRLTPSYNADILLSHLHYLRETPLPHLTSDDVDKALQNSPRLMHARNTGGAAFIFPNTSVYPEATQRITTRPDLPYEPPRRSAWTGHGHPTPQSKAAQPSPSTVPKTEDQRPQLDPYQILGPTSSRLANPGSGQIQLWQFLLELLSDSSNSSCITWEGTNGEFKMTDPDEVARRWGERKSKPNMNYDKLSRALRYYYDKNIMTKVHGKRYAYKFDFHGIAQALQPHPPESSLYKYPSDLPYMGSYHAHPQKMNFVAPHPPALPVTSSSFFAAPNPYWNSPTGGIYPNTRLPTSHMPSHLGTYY
Conditions: protein: recombinant; tags: N-terminal GST; dsDNA, one strand shown. The essentials:
as §1

The target in the next experiment is ELF1 (Homo sapiens, UniProt P32519 1-619). The conditions noted are these: protein: recombinant; tags: N-terminal GST; dsDNA, one strand shown. In short, it runs like this:
as §1

In the next experiment the target is T5, EHF (Homo sapiens, UniProt Q9NZC4 1-300).
T5 sequence: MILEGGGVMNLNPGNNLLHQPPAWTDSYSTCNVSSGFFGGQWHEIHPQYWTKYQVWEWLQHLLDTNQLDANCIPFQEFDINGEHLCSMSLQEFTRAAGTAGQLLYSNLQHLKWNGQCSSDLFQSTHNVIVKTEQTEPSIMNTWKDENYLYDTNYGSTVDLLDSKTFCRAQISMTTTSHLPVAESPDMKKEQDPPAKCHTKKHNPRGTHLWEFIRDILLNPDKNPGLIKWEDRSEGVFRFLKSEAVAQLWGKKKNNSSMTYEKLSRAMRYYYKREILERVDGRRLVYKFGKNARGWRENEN
The conditions noted are these: protein: recombinant; tags: N-terminal GST; dsDNA, one strand shown. In short, it runs like this:
as §1

Another experiment addresses SPI1 (Homo sapiens, UniProt P17947 1-270). The conditions noted are these: protein: recombinant; tags: N-terminal GST; dsDNA, one strand shown. In short, it runs like this: as §1
The next experiment has as its target SPIB (Homo sapiens, UniProt Q01892 1-262). The conditions noted are these: protein: recombinant; tags: N-terminal GST; dsDNA, one strand shown. In short, it runs like this:
as §1

For another experiment, the target named is T6, ELK3 (Homo sapiens, UniProt P41970 1-407).
T6 sequence: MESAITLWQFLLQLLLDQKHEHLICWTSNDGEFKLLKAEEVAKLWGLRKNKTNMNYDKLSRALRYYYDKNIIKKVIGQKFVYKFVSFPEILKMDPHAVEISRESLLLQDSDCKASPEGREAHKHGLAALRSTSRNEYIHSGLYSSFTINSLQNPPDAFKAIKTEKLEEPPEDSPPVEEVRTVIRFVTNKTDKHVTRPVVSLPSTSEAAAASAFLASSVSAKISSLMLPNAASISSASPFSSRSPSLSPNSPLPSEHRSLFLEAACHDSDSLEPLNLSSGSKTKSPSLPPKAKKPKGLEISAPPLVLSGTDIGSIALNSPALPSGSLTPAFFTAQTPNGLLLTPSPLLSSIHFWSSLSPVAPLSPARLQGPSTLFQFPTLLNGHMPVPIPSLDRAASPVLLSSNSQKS
Conditions: protein: recombinant; tags: N-terminal GST; dsDNA, one strand shown. The essentials:
as §1

Another experiment concerns the target T7, FEV (Homo sapiens, UniProt Q99581 1-238).
T7 sequence: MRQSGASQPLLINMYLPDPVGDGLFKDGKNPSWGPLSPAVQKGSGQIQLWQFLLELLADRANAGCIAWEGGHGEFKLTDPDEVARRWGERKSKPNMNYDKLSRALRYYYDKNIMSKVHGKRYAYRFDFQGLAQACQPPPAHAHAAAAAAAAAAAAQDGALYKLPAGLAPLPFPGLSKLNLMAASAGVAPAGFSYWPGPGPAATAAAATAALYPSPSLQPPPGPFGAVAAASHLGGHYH
Conditions: protein: recombinant; tags: N-terminal GST; dsDNA, one strand shown. The essentials:
as §1

Another experiment concerns the target ETV5 (Homo sapiens, UniProt P41161 1-510). The conditions noted are these: protein: recombinant; tags: N-terminal GST; dsDNA, one strand shown. In short, it runs like this:
as §1

For a further experiment, the target named is HSF1 (Homo sapiens, UniProt Q00613 1-529). The conditions noted are these: protein: recombinant; tags: N-terminal GST; chain copies: 3; dsDNA, one strand shown. In short, it runs like this: as §1
The target of a further experiment is T8, SPIC (Homo sapiens, UniProt Q8N5J4 1-248).
T8 sequence: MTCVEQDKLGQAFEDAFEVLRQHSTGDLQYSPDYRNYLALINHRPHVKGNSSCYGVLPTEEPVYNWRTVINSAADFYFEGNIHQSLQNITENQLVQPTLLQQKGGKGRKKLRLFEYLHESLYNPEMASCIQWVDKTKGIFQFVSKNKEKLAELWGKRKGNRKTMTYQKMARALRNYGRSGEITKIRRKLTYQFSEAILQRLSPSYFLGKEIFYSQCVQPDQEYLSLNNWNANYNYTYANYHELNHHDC
The conditions noted are these: protein: recombinant; tags: N-terminal GST; dsDNA, one strand shown. In short, it runs like this:
as §1

The target of a further experiment is ELF4 (Homo sapiens, UniProt Q99607 1-663). The conditions noted are these: protein: recombinant; tags: N-terminal GST; dsDNA, one strand shown. In short, it runs like this: as §1
The target of another experiment is T9, ELK4 (Homo sapiens, UniProt P28324-2 1-405).
T9 sequence: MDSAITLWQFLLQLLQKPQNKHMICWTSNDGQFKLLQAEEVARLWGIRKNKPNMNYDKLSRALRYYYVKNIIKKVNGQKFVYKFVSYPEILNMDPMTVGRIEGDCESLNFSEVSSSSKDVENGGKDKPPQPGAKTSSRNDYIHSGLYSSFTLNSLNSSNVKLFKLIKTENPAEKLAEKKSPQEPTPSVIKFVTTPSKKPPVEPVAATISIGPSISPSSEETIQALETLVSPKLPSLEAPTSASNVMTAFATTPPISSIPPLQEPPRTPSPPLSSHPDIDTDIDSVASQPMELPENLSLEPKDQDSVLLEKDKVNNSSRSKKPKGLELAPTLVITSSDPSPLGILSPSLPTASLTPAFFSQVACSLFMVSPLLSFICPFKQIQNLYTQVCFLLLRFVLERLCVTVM
The conditions noted are these: protein: recombinant; tags: N-terminal GST; dsDNA, one strand shown. The essentials: as §1

The target of another experiment is T10, ETV2 (Homo sapiens, UniProt O00321 1-342).
T10 sequence: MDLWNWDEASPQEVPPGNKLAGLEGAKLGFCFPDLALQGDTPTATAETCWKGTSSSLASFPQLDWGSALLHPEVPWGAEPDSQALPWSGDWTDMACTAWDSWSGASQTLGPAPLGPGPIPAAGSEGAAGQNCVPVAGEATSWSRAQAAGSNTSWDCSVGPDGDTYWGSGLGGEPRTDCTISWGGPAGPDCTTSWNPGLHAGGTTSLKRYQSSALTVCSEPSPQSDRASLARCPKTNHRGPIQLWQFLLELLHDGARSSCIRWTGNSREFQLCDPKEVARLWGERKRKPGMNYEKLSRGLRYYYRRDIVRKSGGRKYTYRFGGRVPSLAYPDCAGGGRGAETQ
Conditions: protein: recombinant; tags: N-terminal GST; dsDNA, one strand shown. The essentials:
as §1

The next experiment has as its target T11, ELF3 (Homo sapiens, UniProt P78545 1-371).
T11 sequence: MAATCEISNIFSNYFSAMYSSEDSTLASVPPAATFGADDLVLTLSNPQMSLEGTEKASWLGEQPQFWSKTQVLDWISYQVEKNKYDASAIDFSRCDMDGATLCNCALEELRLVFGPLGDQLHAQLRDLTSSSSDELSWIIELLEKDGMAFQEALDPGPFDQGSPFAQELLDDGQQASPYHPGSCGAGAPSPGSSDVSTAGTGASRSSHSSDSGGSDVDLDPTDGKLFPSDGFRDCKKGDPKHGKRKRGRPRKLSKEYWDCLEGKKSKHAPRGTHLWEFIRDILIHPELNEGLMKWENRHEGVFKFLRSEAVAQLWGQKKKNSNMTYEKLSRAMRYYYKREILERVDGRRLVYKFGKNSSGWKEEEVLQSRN
The conditions noted are these: protein: recombinant; tags: N-terminal GST; dsDNA, one strand shown. In short, it runs like this:
as §1

A further experiment concerns the target ETV1 (Homo sapiens, UniProt P50549 1-477). The conditions noted are these: protein: recombinant; tags: N-terminal GST; dsDNA, one strand shown. In short, it runs like this: as §1

Sequence of ETV5 (P41161 whole entry): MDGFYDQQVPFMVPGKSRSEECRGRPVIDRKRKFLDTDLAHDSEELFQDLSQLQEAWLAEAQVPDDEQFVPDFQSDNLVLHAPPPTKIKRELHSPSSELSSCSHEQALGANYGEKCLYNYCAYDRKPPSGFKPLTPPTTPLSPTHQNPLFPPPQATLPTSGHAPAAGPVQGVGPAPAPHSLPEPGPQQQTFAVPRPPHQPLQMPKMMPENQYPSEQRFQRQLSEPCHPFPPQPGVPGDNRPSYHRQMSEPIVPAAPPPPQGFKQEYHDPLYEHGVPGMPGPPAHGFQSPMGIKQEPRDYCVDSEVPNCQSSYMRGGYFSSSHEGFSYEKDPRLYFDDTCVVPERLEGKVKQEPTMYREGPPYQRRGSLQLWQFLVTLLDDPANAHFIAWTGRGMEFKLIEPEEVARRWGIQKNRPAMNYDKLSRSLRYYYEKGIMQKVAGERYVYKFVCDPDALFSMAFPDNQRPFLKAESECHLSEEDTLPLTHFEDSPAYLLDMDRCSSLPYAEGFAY
Sequence of ETV1 (P50549 whole entry): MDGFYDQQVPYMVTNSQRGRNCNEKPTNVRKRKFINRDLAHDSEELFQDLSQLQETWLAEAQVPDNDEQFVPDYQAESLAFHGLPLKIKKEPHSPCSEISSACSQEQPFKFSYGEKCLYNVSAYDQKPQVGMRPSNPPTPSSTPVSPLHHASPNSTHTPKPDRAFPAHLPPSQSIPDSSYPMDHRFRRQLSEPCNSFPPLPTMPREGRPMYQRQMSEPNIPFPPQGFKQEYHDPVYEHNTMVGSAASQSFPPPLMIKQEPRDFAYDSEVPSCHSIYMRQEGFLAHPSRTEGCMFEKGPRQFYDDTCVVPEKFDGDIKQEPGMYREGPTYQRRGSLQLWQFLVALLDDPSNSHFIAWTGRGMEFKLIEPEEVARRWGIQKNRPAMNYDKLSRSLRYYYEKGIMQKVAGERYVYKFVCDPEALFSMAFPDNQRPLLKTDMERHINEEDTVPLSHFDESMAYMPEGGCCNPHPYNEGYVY
Sequence of HSF1 (Q00613 whole entry): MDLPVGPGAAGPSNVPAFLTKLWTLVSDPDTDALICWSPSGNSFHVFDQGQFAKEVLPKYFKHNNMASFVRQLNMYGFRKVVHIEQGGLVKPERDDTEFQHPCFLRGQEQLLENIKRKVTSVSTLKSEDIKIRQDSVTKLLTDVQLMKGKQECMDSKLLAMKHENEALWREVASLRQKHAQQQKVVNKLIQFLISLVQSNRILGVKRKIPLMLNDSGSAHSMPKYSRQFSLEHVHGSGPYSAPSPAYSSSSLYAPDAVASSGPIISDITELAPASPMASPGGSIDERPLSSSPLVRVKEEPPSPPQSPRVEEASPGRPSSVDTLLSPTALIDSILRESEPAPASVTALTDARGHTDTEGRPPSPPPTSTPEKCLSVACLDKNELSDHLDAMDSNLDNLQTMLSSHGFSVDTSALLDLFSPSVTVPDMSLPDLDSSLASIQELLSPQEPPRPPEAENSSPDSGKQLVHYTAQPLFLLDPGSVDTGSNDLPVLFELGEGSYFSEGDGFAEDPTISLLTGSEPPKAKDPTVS
Sequence of ELF1 (P32519 whole entry): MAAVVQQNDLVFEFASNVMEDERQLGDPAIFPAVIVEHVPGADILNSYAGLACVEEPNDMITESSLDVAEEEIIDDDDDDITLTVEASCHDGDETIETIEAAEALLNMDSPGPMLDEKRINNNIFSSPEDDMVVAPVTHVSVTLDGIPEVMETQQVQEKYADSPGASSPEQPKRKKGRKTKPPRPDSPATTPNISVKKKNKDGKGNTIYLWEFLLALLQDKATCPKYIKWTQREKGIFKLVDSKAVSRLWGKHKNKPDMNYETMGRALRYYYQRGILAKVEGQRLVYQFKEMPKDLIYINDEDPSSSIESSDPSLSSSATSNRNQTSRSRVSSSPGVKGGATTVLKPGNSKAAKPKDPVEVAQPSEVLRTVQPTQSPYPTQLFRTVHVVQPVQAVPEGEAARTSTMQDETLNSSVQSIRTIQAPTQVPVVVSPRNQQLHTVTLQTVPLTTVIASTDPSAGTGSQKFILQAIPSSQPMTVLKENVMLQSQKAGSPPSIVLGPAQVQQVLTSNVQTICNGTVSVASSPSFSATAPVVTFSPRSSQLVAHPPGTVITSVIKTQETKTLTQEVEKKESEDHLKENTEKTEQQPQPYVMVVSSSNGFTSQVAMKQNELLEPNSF
Sequence of SPIB (Q01892 whole entry): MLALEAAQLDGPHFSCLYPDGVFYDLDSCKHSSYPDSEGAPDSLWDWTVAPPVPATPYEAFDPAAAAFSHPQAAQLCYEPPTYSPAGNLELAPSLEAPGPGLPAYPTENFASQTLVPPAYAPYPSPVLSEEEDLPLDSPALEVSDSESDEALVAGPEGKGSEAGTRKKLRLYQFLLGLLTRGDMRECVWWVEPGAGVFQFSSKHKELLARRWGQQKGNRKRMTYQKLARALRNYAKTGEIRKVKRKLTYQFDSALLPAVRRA
Sequence of ELF4 (Q99607 whole entry): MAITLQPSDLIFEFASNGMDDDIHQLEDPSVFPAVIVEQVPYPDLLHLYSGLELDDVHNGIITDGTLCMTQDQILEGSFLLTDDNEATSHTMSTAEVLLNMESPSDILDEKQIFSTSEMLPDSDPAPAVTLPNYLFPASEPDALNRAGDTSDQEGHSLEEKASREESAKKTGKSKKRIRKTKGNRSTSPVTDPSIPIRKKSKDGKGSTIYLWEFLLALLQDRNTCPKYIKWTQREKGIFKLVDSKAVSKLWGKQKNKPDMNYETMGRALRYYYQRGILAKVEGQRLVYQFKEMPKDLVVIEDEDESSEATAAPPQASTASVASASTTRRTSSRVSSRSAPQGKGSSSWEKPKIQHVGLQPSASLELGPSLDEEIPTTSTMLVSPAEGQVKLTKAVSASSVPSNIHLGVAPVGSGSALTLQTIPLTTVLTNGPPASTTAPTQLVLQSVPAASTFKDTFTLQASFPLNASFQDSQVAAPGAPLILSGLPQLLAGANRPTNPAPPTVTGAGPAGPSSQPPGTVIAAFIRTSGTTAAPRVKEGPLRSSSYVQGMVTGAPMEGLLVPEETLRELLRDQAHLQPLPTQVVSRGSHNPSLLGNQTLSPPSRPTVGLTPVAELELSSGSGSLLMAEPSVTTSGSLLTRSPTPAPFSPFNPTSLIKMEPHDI

Turning to GATGCC, the binding signal with FLI1 was 1.45 fold enrichment (6-mer frequency, TF over GST control); with ELK1, 1.36 fold enrichment (6-mer frequency, TF over GST control); with GABPA, 1.38 fold enrichment (6-mer frequency, TF over GST control); in the experiment with ERG, 1.41 fold enrichment (6-mer frequency, TF over GST control); with ELF1, 1.32 fold enrichment (6-mer frequency, TF over GST control); in the experiment with EHF it was 1.41 fold enrichment (6-mer frequency, TF over GST control). The binding signal with SPI1 was 1.35 fold enrichment (6-mer frequency, TF over GST control); with SPIB, 1.26 fold enrichment (6-mer frequency, TF over GST control); with ELK3 it was 1.38 fold enrichment (6-mer frequency, TF over GST control); with FEV, 1.41 fold enrichment (6-mer frequency, TF over GST control); with ETV5, 1.46 fold enrichment (6-mer frequency, TF over GST control); with HSF1, 1.08 fold enrichment (6-mer frequency, TF over GST control). The binding signal with SPIC is 1.22 fold enrichment (6-mer frequency, TF over GST control); with ELF4, 1.31 fold enrichment (6-mer frequency, TF over GST control); in the experiment with ELK4, 1.42 fold enrichment (6-mer frequency, TF over GST control); with ETV2 it was 1.28 fold enrichment (6-mer frequency, TF over GST control); with ELF3, 1.4 fold enrichment (6-mer frequency, TF over GST control); with ETV1 it was 1.36 fold enrichment (6-mer frequency, TF over GST control).
